Test results taken from PubChem BioAssay (NCI).
Where “and” joins values, the source holds several entries; their conditions need not be identical. Equal values may be shown once. This is part of a sample that, as a whole, favours compounds with a hit. Of some 79,000 tested, about 15% had one in any assay. Calls of active or inactive are those of the source. No stated cut-off is given here; in the data, active means growth inhibition above about 70%; inactive means the rest.

Experiments:
[1] = NCI Yeast Anticancer Drug Screen. Data for the rad52 strain (AID 147);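 further: 0% = growth of vehicle-treated control cultures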; details: S. cerevisiae rad52 mutant growth inhibition, active compounds read high
Procedure, shortened: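 Inhibition of yeast growth, referenced to vehicle controls, was the measured output for a strain with defective DNA damage repair.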

[2] = NCI Yeast Anticancer Drug Screen. Data for the wt1 strain (AID 149);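 further: 0% = growth of vehicle-treated wt1 cultures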; details: S. cerevisiae wt1 strain (SPY 50644) growth inhibition, active compounds read high
Procedure, shortened: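 Each compound is tested on wt1 yeast and the loss of growth versus vehicle gives the inhibition value.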

[3] = NCI Yeast Anticancer Drug Screen. Data for the mgt1 strain (AID 153); details: S. cerevisiae mgt1 mutant growth inhibition, active compounds read high
Procedure, shortened: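 In the mgt1 strain, test compounds were added and growth inhibition was determined relative to vehicle-treated controls.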

[4] = NCI Yeast Anticancer Drug Screen. Data for the rad50 strain (AID 155);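 further: 0% = growth of vehicle-only cultures of the same strain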; details: S. cerevisiae rad50 strain growth inhibition, active compounds read high
Procedure, shortened: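 Vehicle-treated cultures provide the reference for the growth inhibition reported for compound-exposed, repair-deficient yeast.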

[5] = NCI Yeast Anticancer Drug Screen. Data for the mec2-1 strain (AID 157); details: S. cerevisiae mec2-1 strain, active compounds read high
Procedure, shortened: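 Each compound was tested on mec2-1 yeast, a strain altered in DNA damage repair or cell cycle control. Growth inhibition is reported relative to vehicle.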

[6] = NCI Yeast Anticancer Drug Screen. Data for the rad14 strain (AID 159);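 further: 0% = growth of vehicle-treated control cultures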; details: S. cerevisiae rad14 strain growth inhibition, active compounds read high
Procedure, shortened: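 Inhibition of growth is reported for a repair-deficient yeast mutant following compound treatment, calculated relative to cultures that received vehicle.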

[7] = NCI Yeast Anticancer Drug Screen. Data for the sgs1 mgt1 strain (AID 161);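 further: 0% = growth of cultures given vehicle only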; details: S. cerevisiae sgs1 mgt1 strain, active compounds read high
Procedure, shortened: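 Genetically altered yeast, compound exposure, growth inhibition relative to vehicle.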

[8] = NCI Yeast Anticancer Drug Screen. Data for the cln2 rad14 strain (AID 165);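 further: 0% = growth equal to vehicle treated cultures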; details: S. cerevisiae cln2 rad14 strain, active compounds read high
Procedure, shortened: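 Test compounds were added to cln2 rad14 yeast cultures; inhibition of growth was then determined by comparison with vehicle treatment.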

[9] = NCI Yeast Anticancer Drug Screen. Data for the bub3 strain (AID 167); details: S. cerevisiae bub3 mutant strain, active compounds read high
Procedure, shortened: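 Mutant yeast screening strain plus compound; vehicle-treated cultures serve as the 0% inhibition reference.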

[10] = NCI Yeast Anticancer Drug Screen. Data for the wt2 strain (AID 169); details: S. cerevisiae wt2 strain growth inhibition, active compounds read high
Procedure, shortened: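 The panel's yeast strains carry defined changes in DNA repair or cell cycle genes. Each strain is grown with compound, and growth loss is scored relative to vehicle.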

[11] = NCI Yeast Anticancer Drug Screen. Data for the mlh1 strain (AID 171);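 further: 0% = growth of vehicle-treated control cultures of the same strain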; details: S. cerevisiae mlh1 strain growth inhibition, active compounds read high
Procedure, shortened: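 Inhibition values reflect reduced yeast growth in the presence of compound, referenced to vehicle controls, using a strain chosen for its alteration in DNA repair or cell cycle control.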

[12] = NCI Yeast Anticancer Drug Screen. Data for the sgs1 strain (AID 173);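 further: 0% = growth of vehicle-only control cultures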; details: S. cerevisiae sgs1 mutant, active compounds read high
Procedure, shortened: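 Vehicle-treated cultures served as reference for growth inhibition of a yeast strain altered in DNA damage repair or cell cycle control after compound exposure.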

[13] = NCI Yeast Anticancer Drug Screen. Data for the mlh1 rad18 strain (AID 175); details: S. cerevisiae mlh1 rad18 strain growth inhibition, active compounds read high
Procedure, shortened: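 Inhibition values reflect reduced growth of mutant yeast versus vehicle-treated controls following compound exposure; the mutations affect DNA damage repair.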

[14] = NCI Yeast Anticancer Drug Screen. Data for the rad18 strain (AID 177); details: S. cerevisiae rad18 mutant growth inhibition, active compounds read high
Procedure, shortened: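 Steps: expose repair-mutant yeast to compound; measure growth; express as inhibition relative to vehicle control.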

[15] = at 5.0 µM (retest, dose inferred, filed as 0.5)
[16] = at 50.0 µM (retest, dose inferred, filed as 5.0)

Measured: growth inhibition

Cc1ccc(CC2(OCCN(C)C)CCC(C(C)(C)C)CC2)cc1 (stereo not drawn)
inactive: [1]; at 1.2 µM 8% | [1]; at 3.7 µM 3% | [1]; at 11.0 µM 8% | [1]; at 33.0 µM 37% | [2]; at 1.2 µM 9% | [2]; at 3.7 µM 12% | [2]; at 11.0 µM -5% | [2]; at 33.0 µM 9% | [3]; at 1.2 µM 14% | [3]; at 3.7 µM 12% | [3]; at 11.0 µM 21% | [4]; at 1.2 µM -3% | [4]; at 3.7 µM 0% | [4]; [15] 13% and 12% | [4]; at 11.0 µM 7% | [4]; at 33.0 µM 64% | [5]; at 1.2 µM -7% | [5]; at 3.7 µM -11% | [5]; [15] -8% and -7% | [5]; at 11.0 µM -7% | [5]; at 33.0 µM 43% | [6]; at 1.2 µM -7% | [6]; at 3.7 µM -3% | [6]; at 11.0 µM 15% | [7]; [15] -5% and -7% | [8]; [15] 20% and 10% | [9]; at 1.2 µM -23% | [9]; at 3.7 µM -24% | [9]; [15] 11% and 7% | [9]; at 11.0 µM -11% | [9]; at 33.0 µM 6% | [10]; at 1.2 µM -19% | [10]; at 3.7 µM -8% | [10]; at 11.0 µM -16% | [10]; at 33.0 µM 36% | [11]; at 1.2 µM 3% | [11]; at 3.7 µM -1% | [11]; at 11.0 µM 13% | [12]; at 1.2 µM 24% | [12]; at 3.7 µM 26% | [12]; at 11.0 µM 41% | [13]; [15] 9% and 10% | [14]; at 1.2 µM 3% | [14]; at 3.7 µM -14% | [14]; at 11.0 µM -12% | [14]; at 33.0 µM 36%
active: [1]; at 100.0 µM 98% | [2]; at 100.0 µM 99% | [3]; at 33.0 µM 84% | [3]; at 100.0 µM 99% | [4]; [16] 100% | [4]; at 50.0 µM 98.6% and 98.5% | [4]; at 100.0 µM 98% | [5]; [16] 99% and 93% | [5]; at 50.0 µM 98.5% and 99.3% | [5]; at 100.0 µM 99% | [6]; at 33.0 µM 92% | [6]; at 100.0 µM 98% | [7]; [16] 85% and 91% | [7]; at 50.0 µM 98.7% and 99.4% | [8]; [16] 89% and 76% | [8]; at 50.0 µM 99.2% and 99.5% | [9]; [16] 99% | [9]; at 50.0 µM 87.5% and 99.2% | [9]; at 100.0 µM 98% | [10]; at 100.0 µM 99% | [11]; at 33.0 µM 85% | [11]; at 100.0 µM 98% | [12]; at 33.0 µM 82% | [12]; at 100.0 µM 99% | [13]; [16] 100% and 99% | [13]; at 50.0 µM 99.5% and 99.4% | [14]; at 100.0 µM 98%
